According to the supplement of paper PMC9694430:
Counter-ions that a name gives are not always drawn.

Legend:
Experiment in all cases: thermal shift delta Tm vs DMSO control; higher = stronger stabilization (binding)
Settings in all cases: 12.5 µM; protein concentration 2 µM
LOC_OS01G01410-cb001 = test system: LOC_OS01G01410-cb001
Summary of the method: (§1)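 Thermal shift values come from differential scanning fluorimetry on purified rice kinase domains made in E. coli, with melting temperatures obtained from Boltzmann fits. Samples of 19.5 μl held 2 μM kinase, 100 mM potassium phosphate pH 7.5, 150 mM NaCl, 10% glycerol, 5 × SYPRO Orange and compound in DMSO, and were heated from 25°C to 95°C at 0.05°C/s. Each shift is a triplicate mean relative to the DMSO-only protein sample.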

LOC_OS01G02750-cb003 = test system: LOC_OS01G02750-cb003
Summary of the method: as §1

LOC_OS01G10900-cb004 = test system: LOC_OS01G10900-cb004
Summary of the method: as §1

LOC_OS01G13800-cb001 = test system: LOC_OS01G13800-cb001
Summary of the method: as §1

LOC_OS01G14860-cb001 = test system: LOC_OS01G14860-cb001
Summary of the method: as §1

LOC_OS01G21960-cb002 = test system: LOC_OS01G21960-cb002
Summary of the method: as §1

LOC_OS01G39600-cb002 = test system: LOC_OS01G39600-cb002
Summary of the method: as §1

LOC_OS01G48390-cb002 = test system: LOC_OS01G48390-cb002
Summary of the method: as §1

LOC_OS01G51400-cb002 = test system: LOC_OS01G51400-cb002
Summary of the method: as §1

LOC_OS01G52050-cb004 = test system: T1, LOC_OS01G52050-cb004
T1 sequence (whole entry): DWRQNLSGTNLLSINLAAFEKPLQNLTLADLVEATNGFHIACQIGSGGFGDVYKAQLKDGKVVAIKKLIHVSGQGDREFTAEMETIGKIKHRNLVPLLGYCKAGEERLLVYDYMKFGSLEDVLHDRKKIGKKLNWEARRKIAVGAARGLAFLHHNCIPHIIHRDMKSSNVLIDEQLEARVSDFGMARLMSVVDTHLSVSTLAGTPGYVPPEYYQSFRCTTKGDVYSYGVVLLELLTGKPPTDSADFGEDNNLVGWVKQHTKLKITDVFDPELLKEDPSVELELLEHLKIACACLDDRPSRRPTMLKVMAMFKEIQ
Summary of the method: as §1

LOC_OS01G57100-cb003 = test system: LOC_OS01G57100-cb003
Summary of the method: as §1

LOC_OS01G60330-cb001 = test system: LOC_OS01G60330-cb001
Summary of the method: as §1

LOC_OS01G60700-cb002 = test system: LOC_OS01G60700-cb002
Summary of the method: as §1

LOC_OS01G63280-cb003 = test system: LOC_OS01G63280-cb003
Summary of the method: as §1

LOC_OS01G67340-cb003 = test system: LOC_OS01G67340-cb003
Summary of the method: as §1

LOC_OS01G70970-cb002 = test system: LOC_OS01G70970-cb002
Summary of the method: as §1

LOC_OS02G07810-cb001 = test system: LOC_OS02G07810-cb001
Summary of the method: as §1

LOC_OS02G08530-cb003 = test system: LOC_OS02G08530-cb003
Summary of the method: as §1

LOC_OS02G14120-cb001 = test system: LOC_OS02G14120-cb001
Summary of the method: as §1

LOC_OS02G17970-cb001 = test system: LOC_OS02G17970-cb001
Summary of the method: as §1
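Also: purified Escherichia coli-expressed rice kinase domain construct.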

Structure (SMILES) | thermal shift delta Tm (LOC_OS01G01410-cb001) [°C] | thermal shift delta Tm (LOC_OS01G02750-cb003) [°C] | thermal shift delta Tm (LOC_OS01G10900-cb004) [°C] | thermal shift delta Tm (LOC_OS01G13800-cb001) [°C] | thermal shift delta Tm (LOC_OS01G14860-cb001) [°C] | thermal shift delta Tm (LOC_OS01G21960-cb002) [°C] | thermal shift delta Tm (LOC_OS01G39600-cb002) [°C] | thermal shift delta Tm (LOC_OS01G48390-cb002) [°C] | thermal shift delta Tm (LOC_OS01G51400-cb002) [°C] | thermal shift delta Tm (LOC_OS01G52050-cb004) [°C] | thermal shift delta Tm (LOC_OS01G57100-cb003) [°C] | thermal shift delta Tm (LOC_OS01G60330-cb001) [°C] | thermal shift delta Tm (LOC_OS01G60700-cb002) [°C] | thermal shift delta Tm (LOC_OS01G63280-cb003) [°C] | thermal shift delta Tm (LOC_OS01G67340-cb003) [°C] | thermal shift delta Tm (LOC_OS01G70970-cb002) [°C] | thermal shift delta Tm (LOC_OS02G07810-cb001) [°C] | thermal shift delta Tm (LOC_OS02G08530-cb003) [°C] | thermal shift delta Tm (LOC_OS02G14120-cb001) [°C] | thermal shift delta Tm (LOC_OS02G17970-cb001) [°C]
COc1cc2nccc(Oc3ccc(NC(=O)NC4CC4)c(Cl)c3)c2cc1C(N)=O [Lenvatinib (E7080)] | 1.14 | 1.17 | 0.52 | 0.29 | 0.28 | 0.62 | -0.02 | 0.47 | 0.04 | 0.33 | -0.21 | 1.52 | 1.38 | 0.36 | -0.21 | 0.67 | 0.65 | 1.11 | 0.02 | 0.27
CCCNC(=O)Nc1ccc(Oc2ncnc3cc(OC)c(OC)cc23)cc1Cl | 0.04 | 0.33 | -0.21 | -0.35 | -0.27 | 0.37 | 0.76 | 0.53 | -0.13 | 1.02 | 0.3 | 0.97 | -0.2 | 0.14 | -0.13 | -0.25 | 0.93 | 1.15 | -0.1 | 0.04
CCN(C)S(=O)(=O)Nc1ccc(F)c(C(=O)c2c[nH]c3ncc(-c4cnc(C5CC5)nc4)cc23)c1F | 1.92 | 0.92 | 1.18 | 0.03 | 2.04 | 0.51 | 3.55 | 1.01 | 0.11 | 0.72 | 1.23 | 1.8 | 0.8 | 7.4 | 0.55 | 0.37 | 0.74 | 0.59 | -0.46 | 0.71
CN1C(=O)[C@@H](NC(=O)c2n[nH]c(Cc3ccccc3)n2)COc2ccccc21 | 0.8 | 1.65 | 0.07 | 0.83 | 0.52 | 0.05 | 0.62 | 0.43 | 0.45 | 2.47 | 0.85 | 0.1 | 0.2 | 0.29 | 0.17 | 0.41 | -0.03 | 0.55 | 0.71 | 0.62
O=C(O)c1ccc2c3c1cccc3c(=O)n1c3ccccc3nc21 | 3.12 | 0.97 | 0.69 | 0.32 | 1.4 | 0.71 | 0.62 | 0.91 | 0 | 1.18 | 1.73 | 3.73 | 1 | 0.76 | 1 | 0.87 | 0.5 | 0.93 | 3.53 | 0.44
CN(C)CCOc1ccc(-c2nc(-c3ccncc3)c(-c3ccc4c(c3)CC/C4=N\O)[nH]2)cc1 | 1.77 | 0.07 | 3.19 | 0.05 | 0.42 | -0.07 | 0.16 | 1.16 | 0.46 | 0.22 | 1.76 | 0.92 | 0.49 | 0.02 | -0.45 | 0.15 | 1.2 | 0.96 | -0.05 | -0.1
Oc1ccc(Nc2nc(-c3ccc(Cl)cc3)cs2)cc1 | 1.11 | 3.1 | 0.5 | 0.46 | 1.41 | -0.09 | 4.96 | 1.3 | 1.51 | 3.09 | -1.22 | 2.57 | -0.25 | 3.13 | 0.86 | 1.06 | 0.81 | -0.94 | 0.14 | -0.04
CC(C)NC(=O)COc1cccc(-c2nc(Nc3ccc4[nH]ncc4c3)c3ccccc3n2)c1 | 0.42 | 0.09 | 0.99 | 0.46 | 1.95 | 1.23 | -0.3 | 0.33 | -0.24 | 1.34 | 1.14 | 12.3 | 0.68 | 0.55 | 0.91 | 0.76 | 1.23 | 1.03 | 2.71 | 1.76
CN1CCC(Nc2nc(Nc3ccc(Oc4ccccc4)cc3)c3c(=O)[nH]cc(Br)c3n2)CC1 | 1.56 | 2.82 | 0.27 | 0.59 | 2.99 | 2.71 | 0.76 | 2.51 | 0.72 | 4.93 | 1.9 | 3.13 | 1.69 | 0.86 | 1.7 | 3.58 | 0.79 | 3.25 | 3.98 | 0.52
O=c1cc(N2CCOCC2)oc2c(-c3cccc4c3sc3ccccc34)cccc12 | -0.61 | -1.71 | 3.77 | -1.29 | 0.08 | -0.64 | -1.62 | -0.49 | -1.28 | -0.72 | 0.74 | 0.23 | -0.43 | -0.77 | -0.51 | -0.71 | -0.42 | 0.52 | 0.46 | 0.12
Cc1cc(Nc2cc(N3CCN(C)CC3)nc(/C=C/c3ccccc3)n2)n[nH]1 [ENMD-2076 L-(+)-Tartaric acid] | 2.38 | 2.56 | 1.86 | -0.25 | 4.33 | 2.63 | 1.94 | 3.3 | 0.81 | 4.1 | 1.16 | 8.71 | 1.16 | 0.86 | 1.45 | 3.09 | 0.04 | 2.96 | 7.86 | 0.95
CNC(=O)c1cc(Oc2ccc(NC(=O)Nc3ccc(Cl)c(C(F)(F)F)c3)cc2)ccn1 [Sorafenib Tosylate] | 2.14 | 5.21 | 1.97 | 1.97 | 5.9 | 2.13 | 2.03 | 2.56 | 1.31 | 5.16 | 4.07 | 3.91 | 1.77 | 9.15 | 0.52 | 1.83 | 2.2 | 1.92 | 3.45 | 1.56
